# Source: PubChem BioAssay (Tox21)
# Records with an inconclusive call do not appear. Where a call stands in place of a potency, no number is given. Values without a mark were called inactive. Active and inactive are the calls of the source. Calls follow the shape of the dose curve; as a rule, active = well fitted cell-killing curve with a large enough effect in the repeat runs; inconclusive = weak or mixed curves, or effect the other way; inactive = flat fitted curve, though single readings scatter.
# What was measured:
# [1] = cAMP Responsive Elements (CRE) small molecule antagonists, cell-based qHTS assay: qHTS cell viability counter screen (AID 2060913); also: nearly all actives have a fitted effect of over 40% in size
# Procedure, shortened: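 CRE-bla HEK293T cells (2,000/well, 18 h) given compound plus NKH477 0.25 uM final for 3 h at 37C; viability counter-screen by CellTiter-Glo luminescence in same wells after 30 min.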
# [2] = cAMP Responsive Elements (CRE) small molecule agonists, cell-based qHTS assay: qHTS cell viability counter screen (AID 2060914); also: nearly all actives have a fitted effect of over 50% in size
# Procedure, shortened: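 Cytotoxicity was measured as ATP luminescence (CellTiter-Glo, 30 min at room temperature) in the same wells as the CRE-bla FRET read-out. HEK293T CRE-bla cells had 3 h compound exposure at 37C/5% CO2.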
# Potency is read from the fitted curve at half-maximal effect.
SMILES,Potency [1],Potency [2],"viability change, negative = cytotoxic [1]","activity change, negative = cytotoxicity [2]"
CC(C)CCCC(C)CC=O (stereo not drawn),inactive,inactive,,
CCCCCCCCn1sc(Cl)c(Cl)c1=O,30.6 µM (active),43.3 µM (active),,
O=C(Oc1ccccc1)c1ccccc1C(=O)Oc1ccccc1,inactive,inactive,,
CC(C)=CCC/C(C)=C/C#N,inactive,inactive,,
CC(=O)N(CC(=O)N(C)C)c1ccccc1,inactive,inactive,,
[Cl][Au]([Cl])[Cl],inactive,inactive,,
C=C(C)c1cccc(C(=C)C)c1,inactive,inactive,,
CCNC(=O)/C=C/c1cccc(Br)c1,inactive,inactive,,
CCN(C)C(=O)Oc1cccc([C@H](C)N(C)C)c1,inactive,inactive,,
O=C1CCCC(=O)C1,inactive,inactive,,
CC(=O)N[C@@H](CC(C)C)C(=O)O,inactive,inactive,,
Cc1ccsc1C(=CCCN1CCC[C@@H](C(=O)O)C1)c1sccc1C,inactive,inactive,,
CCCCCCCCCCCCCCCCI,,,12.3% [at 18.9 µM],-9.53% [at 18.9 µM]
N#Cc1nc(Cl)c(Cl)c(Cl)c1Cl,inactive,inactive,,
O=c1c2ccccc2oc2ccccc12,inactive,inactive,,
CC(C)(O)c1ccccc1,inactive,inactive,,
CC1(C)O[C@@H]2C[C@H]3[C@@H]4C[C@H](F)C5=CC(=O)C=C[C@]5(C)[C@H]4[C@@H](O)C[C@]3(C)[C@]2(C(=O)CO)O1,inactive,inactive,,
CCCC(=O)OC(=O)CCC,inactive,inactive,,
Cc1ccc(CCn2c3c(c4cc(Cl)ccc42)CN(C)CC3)cn1,inactive,inactive,,
